Source: PubChem BioAssay
ALOX12 inhib: qHTS Assay for Inhibitors of 12-hLO (12-human lipoxygenase); Polyunsaturated fatty acid lipoxygenase ALOX12 (Homo sapiens), P18054; purified 12-hLO, xylenol orange hydroperoxide absorbance; Potency, µM (doses to about 57.1 µM), without a hit: at the highest dose activity change, negative = inhibition, usual class: inhibitors; actives 0.12% (n = 150,000); AID 1452, 2008; also: potency is read from the fitted curve at half-maximal effect; nearly all actives have a fitted effect of over 55% in size
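Purified human 12hLO (150 nM), preincubated 15 min with compound, then 40 uM arachidonic acid for 30 min, room temperature, Hepes pH 7.0 with 0.01% Triton X-100. Hydroperoxide detected by ferrous iron/xylenol orange; 573/405 nm absorbance ratio gives reaction progress.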
PNC assembly inh: High Content Assay for Compounds that inhibit the Assembly of the Perinucleolar Compartment | AID 2417, 2010 | actives 3.1% (n = 140,000) | PC3M PTB-GFP, PNC prevalence imaging, 16 h; stronger effect = lower value | activity change (PNC), negative = inhibition, % at 10 µM;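 active = readout at or below -70, meaning at least 70% loss of cells showing the perinucleolar compartment, a nuclear body marking cancer cells; inconclusive = readout between -30 and a set limit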;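 also: plate controls were DMSO wells for no effect and camptothecin positive control wells for full effect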
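Compounds are pinned in duplicate onto adhered PC3M cells stably expressing GFP-tagged PTB and incubated 16 h at 37 C. Cells are then fixed, nuclei stained with Hoechst, and PNC-positive cells counted.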
ALOX15B inhib: qHTS Assay for Inhibitors of 15-hLO-2 (15-human lipoxygenase 2) | purified 15hLO-2, xylenol orange hydroperoxide absorbance | Potency, µM (highest dose often 57.1 µM), for the others: top-dose activity change, negative = inhibition, usual class: inhibitors | Polyunsaturated fatty acid lipoxygenase ALOX15B (Homo sapiens), O15296 | actives 0.56% (n = 110,000); also: potency is read from the fitted curve at half-maximal effect; nearly all actives have a fitted effect of over 60% in size
Target sequence (O15296 whole entry, looked up): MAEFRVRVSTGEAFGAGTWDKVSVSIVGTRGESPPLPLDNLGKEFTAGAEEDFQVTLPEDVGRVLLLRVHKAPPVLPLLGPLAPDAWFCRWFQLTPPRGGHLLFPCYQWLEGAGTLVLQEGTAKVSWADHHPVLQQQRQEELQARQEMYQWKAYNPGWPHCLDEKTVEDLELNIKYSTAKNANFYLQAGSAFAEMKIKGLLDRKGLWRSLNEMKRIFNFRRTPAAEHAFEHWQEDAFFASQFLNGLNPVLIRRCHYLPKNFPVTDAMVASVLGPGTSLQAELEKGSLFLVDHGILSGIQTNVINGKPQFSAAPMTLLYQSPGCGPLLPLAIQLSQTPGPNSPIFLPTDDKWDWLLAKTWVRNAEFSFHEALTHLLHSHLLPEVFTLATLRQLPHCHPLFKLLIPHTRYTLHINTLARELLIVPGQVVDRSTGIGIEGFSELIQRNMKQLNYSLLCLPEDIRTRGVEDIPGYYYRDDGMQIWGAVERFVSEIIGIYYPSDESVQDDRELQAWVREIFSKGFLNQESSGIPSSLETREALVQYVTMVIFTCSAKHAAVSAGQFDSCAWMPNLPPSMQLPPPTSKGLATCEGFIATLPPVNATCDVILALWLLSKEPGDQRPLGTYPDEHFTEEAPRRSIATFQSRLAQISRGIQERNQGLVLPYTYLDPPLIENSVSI
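Purified human 15hLO-2 (50 nM final) preincubated with compounds 15 min at room temperature in 25 mM Hepes pH 7.5, 0.01% Triton X-100, then 45 uM arachidonic acid added for 90 min; hydroperoxide detected via ferrous/xylenol orange, 573/405 nm absorbance ratio.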
Active calls of the source: *; ? = inconclusive; nt = no result given; [ ] = another dose, or the depositor's remark. Sampled rows, rich in hits. Any-hit rate of the full collection: about 3.2%. Unless noted, calls follow the shape of the dose curve; as a rule, active = well fitted curve in the direction sought with a large enough effect; inconclusive = small, poorly fitted or top-dose-only effect, or another doubt; inactive = no such curve, though single readings can be large; an effect the other way counts as inactive or inconclusive. Unless noted, % is scaled to controls: 0 for no effect and ±100 for the full control effect.

SMILES	ALOX12 inhib	PNC assembly inh	ALOX15B inhib
CC(C)[C@@H](CC(=O)N[C@@H]1CCNC[C@H]1C(=O)N[C@H](CC(=O)N[C@@H](CCC(=O)O)CC(=O)O)Cc1c[nH]c2ccccc12)NC(=O)C[C@H](Cc1ccccc1)NC(=O)[C@@H]1CCCC[C@H]1N	1%	nt	nt
c1ccc2sc(N3CCOCC3)nc2c1	2%	24	6%
Cc1sc(NC(=O)c2cccs2)c(C(=O)OC(C)C)c1C	3%	-100*	nt
CC(=O)c1cccc(NC(=O)C(OC(=O)c2cccc(S(=O)(=O)N(C)c3ccccc3)c2)c2ccccc2)c1 (stereo unspecified)	-4%	35	nt
CCC(=O)N(Cc1ccco1)c1nc(-c2cc(OC)ccc2OC)cs1	-1%	-100*	nt
Nc1ncnc2c1ncn2CCCCC(=O)O	3%[11.4 µM]	nt	-2%[11.4 µM]
CCCCNc1nc(C)nc2c1nc(-c1ccccc1)n2CCN(C)C	-4%	nt	50%
CCOC(=O)CNC=C(C(=O)OCC)C(=O)OCC	-2%	-96*	2%[11.4 µM]
CCOC(=O)c1cnc(SC)nc1Sc1ccccc1Cl	0%	-104*	1%
C/C(=N\NC(=O)c1cc(-c2cccnc2)nc2ccccc12)c1ccc(O)cc1O	3%	-92*	nt
Cc1ccc(C)c(N(CC(=O)N/N=C/c2ccc(-c3ccc([N+](=O)[O-])cc3)o2)S(=O)(=O)c2ccccc2)c1	-11%	?	?
Cc1cc(CCCCCCCCc2cc(C)cc(=O)o2)oc(=O)c1	-1%	41	nt
COC(=O)C1=C(C)NC(C)=C(C(=O)OC)C1c1cc2ccc(C)cc2[nH]c1=O	-13%	14	-7%
Cc1cc(C)cc(C(=O)NC(=S)Nc2ccc3c(c2)OCCO3)c1	-4%	14	nt
COC(=O)N/N=C/c1c[nH]c2ccccc12	0%	17	nt
Cc1cccc(C)c1NC(=O)CN1C(=O)S/C(=C\c2cccn2-c2cccc(C(=O)O)c2)C1=O	-8%	36	?
O=C(Nc1ccccc1)N1CC2(CCN(C(=O)c3cccc(F)c3)CC2)C1	-1%	nt	5%
O=C(c1cccc(F)c1)N1CCC2(CC1)CCN(C(c1ccccc1)c1ccccc1)CC2	3%	nt	35%
CCN1C(=O)/C(=C/N2CC(C)CC(C)C2)SC1=S (stereo unspecified)	5%	-89*	-17%
CCCCC/C=C\C[C@H](O)/C=C\c1cccc(C[C@H](O)CCCCO)n1	-16%	nt	-19%
Cc1cccc(C(=O)NC(=S)N2CCc3ccccc3C2)c1	-29%	-82*	nt
CCC(C)C(=O)OC1CC(O)C=C2C=CC(C)C(CCC(O)CC(O)CC(=O)O)C21 (stereo unspecified)	1%	nt	6%
Cc1ccc(C(=O)NC(=S)Nc2ccc(NC(=O)c3cccc(Cl)c3)cc2)cc1	2%	?	nt
Cc1ccc(C2CC(C(F)(F)F)n3nc(C(=O)NCC4CCCO4)cc3N2)cc1 (stereo unspecified)	-6%	17	12%
COCCOC(=O)c1c(C)nc(SCC(=O)Nc2ccc(OC)cc2)c(C#N)c1-c1ccco1	8%	-111*	-7%
SMILES	ALOX12 inhib	PNC assembly inh	ALOX15B inhib
O=C(c1c(F)cccc1F)N(Cc1ccccn1)C1CCCC1	-1%	5	4%
COc1ccc(-c2nc3c(c4c2C[C@H](c2ccccc2)OC4)CN(S(=O)(=O)c2ccc(Cl)c4nonc24)CC3)c(C)c1	-7%[11.4 µM]	nt	nt
CC1CCC2CC1C2(C)C (stereo unspecified)	1%	nt	11%
CCOc1ccc(C(=O)NC2CCN(S(C)(=O)=O)CC2)cc1	2%	-87*	5%
COc1ccc(NC(=O)c2ccc(-c3ccccc3C(F)(F)F)o2)cc1	-6%	-100*	nt
Cc1ccc(-n2nnnc2SC(C)C(N)=O)c(C)c1 (stereo unspecified)	0%	33	-3%
Cc1cccc2cc(CN(Cc3ccco3)C(c3nnnn3CCc3ccccc3)C(C)C)c(=O)[nH]c12 (stereo unspecified)	-27%	-99*	19%
Cc1cccc(NC(=S)/N=C(\N)Nc2nc(C)c3ccccc3n2)c1	7.9µM*	50	nt
COc1ccc(C(=O)c2c[nH]c3ccccc23)cc1	-6%	-26	-3%
O=S(=O)(c1ccc(Oc2ccc(S(=O)(=O)N3CCOCC3)cc2)cc1)N1CCOCC1	0%	-8	-2%
COc1cc2c(cc1OC)CN(C(C)C(=O)Nc1ccc(NC(C)=O)cc1)CC2 (stereo unspecified)	-4%	5	-1%
CCOC(=O)CN1C(=O)N[C@@H](c2ccco2)C(C(=O)OC)=C1C	-5%[11.4 µM]	nt	nt
COC(=O)N1C2=C(c3ccccc3[C@@H]1CC(=O)Nc1ccc3ccc4cccc5ccc1c3c45)[C@@H]1C(=O)N(c3ccccc3)C(=O)[C@@H]1[C@H](C)C2	-15%[11.4 µM]	nt	nt
CCCSc1nc2c(cnn2-c2ccc(C)c(C)c2)c(=O)[nH]1	-6%	-95*	2%
Cc1cc([N+](=O)[O-])nn1CCCC(=O)N1CCN(c2ccc(F)cc2)CC1	0%	-119*	nt
COc1ccc2ccccc2c1/C=N/O	2%	-108*	1%
CCOc1ccc2nc(NC(=O)c3cnc(C)cn3)sc2c1	-6%	22	8%
N#CCCn1c(=O)c(-c2ccccc2)nc2cnc(OCc3ccccc3)nc21	-7%	nt	-1%
COc1ccc(OC)c(C(=O)CSc2nccc(-c3ccc(Br)cc3)n2)c1	1%	?	5%[11.4 µM]
COCCOC(=O)c1c(NC(=O)CN2CCCc3ccccc32)sc(C(N)=O)c1C	0%	?	nt
Cc1ccc(C(=O)OC2OC(=O)C(Cl)=C2N2CCOCC2)cc1 (stereo unspecified)	-4%	?	nt
CN=C(NC1CCCCC1)c1ccc(Cl)cc1	8%	-103*	nt
CCN(CC)C(=O)CN(C#N)c1nc(C)cc(C)n1	1%	-3	nt
FC(F)(F)c1ccccc1-c1nc(N2CCOCC2)c2ccccc2n1	nt	nt	-9%
COC(=O)c1cc(NC(=O)CC2SC(=Nc3ccccc3)N(CCc3c[nH]c4ccccc34)C2=O)cc(C(=O)OC)c1 (stereo unspecified)	-16%	-20	-7%
SMILES	ALOX12 inhib	PNC assembly inh	ALOX15B inhib
Cc1sc2nc(CSc3cccc(C(F)(F)F)c3)[nH]c(=O)c2c1C	-1%	1	nt
CC(C)C[C@@H](CC(=O)N[C@H](CC(=O)N[C@@H]1CCNC[C@H]1C(=O)N[C@H](CC(=O)N[C@@H](CCC(=O)O)CC(=O)O)Cc1c[nH]c2ccccc12)C(C)C)NC(=O)[C@@H]1CNCC[C@H]1N	-2%	nt	nt
CC1(C)C(=O)C2(CCCCC2)C(=O)OC1c1cccn1-c1ccc([N+](=O)[O-])cc1 (stereo unspecified)	-5%	-87*	nt
Cc1ccc(C2CC(=O)Oc3c(C(C)C)ccc(C)c32)cc1 (stereo unspecified)	-5%[0.00818 µM]	nt	4%[0.0915 µM]
Cc1ccc(Cc2nc(-c3cccnc3)no2)cc1	-4%	-27	nt
COc1ccccc1/C=C/CN1CCN(c2ccccc2)CC1	-19%	-111*	30%
O=C1Nc2ccccc2N(O)N1c1ccc(S(=O)(=O)N2CCCCCC2)cc1	-1%	-82*	nt
CC(=O)CCc1ccc(OC(=O)c2cccnc2)cc1	-2%	-100*	nt
CC(CCc1ccccc1)NC(=O)COc1ccc(S(=O)(=O)N2CCOCC2)cc1[N+](=O)[O-] (stereo unspecified)	-3%	40	nt
Cc1ccccc1-c1nc(NCc2cccnc2)c2ccccc2n1	0%	nt	9%
Cc1ccc(-n2c(N)c(C(=O)N3CCOCC3)sc2=S)cc1	0%	-126*	-2%
O=C(NCc1ccco1)Nc1ccccc1Cl	2%	17	0%
Cc1c(C(=O)OC(C)C)nnn1-c1nonc1N	7%	-20	nt
